# Assay outcomes from PubChem BioAssay.
# A selection: hits, their analogues and other compounds. The true share with any hit is near 3.9%.
# PHOSPHO1 block: PHOSPHO1 (human) inhibition. Q8TCT1. recombinant PHOSPHO1, absorbance phosphatase assay. inhibition, % at 13.3 µM. hit rate 1.1% among 290,000. AID 1565; in the data active means inhibition above about 60%
# Target sequence (Q8TCT1 whole entry, looked up): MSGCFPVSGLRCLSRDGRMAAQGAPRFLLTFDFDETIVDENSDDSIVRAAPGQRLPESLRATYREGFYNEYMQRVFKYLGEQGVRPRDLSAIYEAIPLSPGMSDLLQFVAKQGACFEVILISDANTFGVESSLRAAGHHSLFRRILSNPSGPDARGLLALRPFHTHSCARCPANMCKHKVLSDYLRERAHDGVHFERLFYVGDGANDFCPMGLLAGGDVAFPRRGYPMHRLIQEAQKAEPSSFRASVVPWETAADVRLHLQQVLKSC
# Platelet DG rel: modulates dense granule release in human platelets. human platelet-rich plasma, SFLLRN dense granule ATP release, luminescence. inhibition, %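 (compounds screened at 7.5 µM in platelet-rich plasma)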. hit rate 0.22% among 300,000;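 active means mean replicate score, as percent of positive control, at or above 50; inconclusive means mean below 50 but at least one replicate at or above 50; inactive means mean and every replicate below 50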
# Rtt109 HAT inh: blocks Candida albicans Rtt109/Vps75 acetyltransferase activity. Q5AAJ8. purified Rtt109/Vps75, ThioGlo CoA-SH fluorescence, 4 h. inhibition, % at 34.9 µM. hit rate 0.16% among 330,000. AID 540336;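 active means inhibition of at least 50% in every replicate; inconclusive means best replicate reaches 50% inhibition but some replicates fall short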
# WT yeast gro inh: growth inhibition of WT yeast, mitochondrial fusion screen; hit rate 2.1% among 190,000; inhibition, % at 10 µM; mitochondrial fusion phenotypic screen, WT strain; in the data active means inhibition above about 58%; tested in S. cerevisiae
# SKKanGAS inh: blocks kanamycin growth of S. pyogenes SKKanGAS strain; AID 1662; inhibition, % at 7.5 µM; hit rate 1.3% among 300,000; BacTiter-Glo, 6 h;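 active means mean replicate score, as percent of positive control median, at least 50; inconclusive means mean below 50 but one replicate at or above 50; inactive means mean and every replicate below 50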;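 further: strain carries kanamycin resistance gene driven by streptokinase promoter and grows in 40 µg/ml kanamycin; loss of luminescence reflects streptokinase promoter inhibition or plain growth inhibition; 0% = median of DMSO wells and 100% = positive control at its reference dose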
# TPT1 inh: blocks Candida albicans tRNA 2'-phosphotransferase; recombinant caTPT1, FP RNA substrate dephosphorylation; inhibition, % at 5 µM; hit rate 0.81% among 300,000; AID 1962;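 active means inhibition above the mean of all tested compounds plus 3 SD, set per screening campaign, cut at about 24% in these data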;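 further: plate controls were DMSO alone for no effect and ferristatin control at 100 nM for full effect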
# Numbers without * were called inactive; ? = inconclusive; . = no result shown.
SMILES,PHOSPHO1 block,Platelet DG rel,Rtt109 HAT inh,WT yeast gro inh,SKKanGAS inh,TPT1 inh
O=C(NC(=S)Nc1cc(Cl)ccc1O)c1cccc(Br)c1,34,7,1,.,108*,3
O=C(c1cc(Br)c(Br)s1)N1CCN(C/C=C/c2ccccc2)CC1,15,-8,0,64*,24,3
COc1ccc(CCNC(=O)C2c3ccccc3C(=O)N2CCC(C)C)cc1OC (centres undefined),30,-9,4,.,-5,1
CN1C(=O)/C(=C/c2ccc(O)c([N+](=O)[O-])c2)NC1=S,17,1,0,-8,-3,-1
Cc1cc(C)c2c(n1)SCC(=O)N2CC(=O)Nc1ccc(Br)c(C)c1,13,8,4,.,-2,-2
O=C(NC(=S)Nc1ccc(F)c(Cl)c1)C1CC1,18,11,22,.,1,-2
CCCCCCCCCCCCN1[C@@H](CC(=O)O)c2cc(C(F)(F)F)ccc2S1(=O)=O,.,4,?,.,89*,-3
COc1ccc(/C=N/Nc2cc(N3CCCC3)nc(N3CCCC3)n2)cc1,-5,0,.,75*,19,-1
CCc1nnc(NC(=O)c2csc3c2CCC(C)C3)s1 (centres undefined),15,9,.,-8,0,-1
Cc1n[nH]c(=S)c2nn(-c3cccc(Cl)c3)c(C)c12,-37,-3,.,13,8,.
CC(C)(C)C(=O)NC(Nc1cccc2cccnc12)C(Cl)(Cl)Cl (centres undefined),76*,22,5,-12,6,-1
O=S(=O)(CC(O)COc1ccccc1Cl)c1ccccc1 (centres undefined),66*,.,-4,-18,-11,1
O=C(Cc1ccccc1)NNc1c2ccccc2nc2ccccc12,39,3,-2,59*,28,-1
Nc1nc(Nc2cccc(Cl)c2)nc(NCc2ccco2)c1[N+](=O)[O-],-4,5,5,.,75*,2
COc1ccccc1NC(=O)CN1CCN(CC(=O)Nc2ccc(F)cc2)CC1,1,.,-3,-9,.,-3
Cc1ccc(-n2c(C)n[nH]c2=S)cc1,-4,-3,-7,1,-1,-2
Cc1cccc(-c2ccc3c(c2)C2CC3CCN2C)c1 (centres undefined),.,.,1,.,.,.
O=Nc1ccc(O)c2ncccc12,23,-9,5,.,4,1
Cc1cc(C)cc(NC2=NC3(CCCCC3)N=C(N)N2)c1,-15,1,3,-24,-1,-7
O=C1[C@H]2C(c3ccccc3)=NN(c3ccccc3)[C@H]2C(=O)N1c1ccccc1,11,-1,-9,16,89*,-4
CCC1CCc2c(sc(N)c2C(N)=O)C1 (centres undefined),.,2,1,13,-1,7
O=C(O)c1ccc(N=Nc2c(O)[nH]c3ccccc23)cc1,-6,133*,6,.,26,8
NS(=O)(=O)c1ccc(NC2=CC(=O)C(=O)c3ccccc32)cc1,15,-2,-8,.,14,0
COc1cccc(CC(=O)OCC(=O)NC(C)c2ccc(F)cc2)c1 (centres undefined),.,.,7,.,.,.
CCCC[C@@H]1CNC(=S)N1CC1CCCCC1,31,-8,-6,.,-3,4
SMILES,PHOSPHO1 block,Platelet DG rel,Rtt109 HAT inh,WT yeast gro inh,SKKanGAS inh,TPT1 inh
Cc1nnc(SCC2=C(C(=O)O)N3C(=O)C(NC(=O)c4cccc(F)c4F)C3SC2)s1 (centres undefined),-10,3,2,4,120*,1
N#Cc1ccc(C(=O)Nc2nnc(-c3cccs3)o2)cc1,32,7,-1,11,52*,0
COc1ccc(N2CCN(C(=O)CCS(=O)(=O)c3ccc4c(c3)CCN4C(=O)C3CC3)CC2)cc1,6,4,-6,.,1,1
Cc1cc(NCc2ccccn2)n2ncc(-c3ccc(Cl)cc3)c2n1,-10,-3,-3,.,82*,0
Cc1cccc(N/C=C/C(=O)c2ccc(Cl)cc2)c1,35,5,-13,.,0,-2
FC(F)(F)c1cc(Sc2ccccc2)nc(-c2ccccn2)n1,38,0,5,65*,14,-2
COc1ccc2c(-c3ccc(S(N)(=O)=O)cc3)c(-c3ccc(S(C)(=O)=O)cc3)sc2c1,.,.,-3,.,.,.
O=C(O)C(c1ccccc1)N1C(=O)/C(=C/c2cccs2)SC1=S (centres undefined),25,-6,14,.,3,0
CCn1c(SCc2ccccc2Cl)nc2ccccc21,0,1,-9,13,74*,3
